SmPrx2 inh – blocks S. mansoni peroxiredoxin 2 enzymatic activity | S. mansoni Prx2 activity coupled to TGR/GSH (TGR is thioredoxin glutathione reductase), NADPH fluorescence loss, qHTS | Potency, µM | 65,000 tested, 0.07% active
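Prx2 inhibition was measured as reduced NADPH consumption when electrons flowed from NADPH through TGR and glutathione to Prx2 and H2O2. Plates were read kinetically over 8 min; enzyme reagents were held at 4 deg C during dispensing.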
Anthrax LT inh – inhibitors of anthrax lethal toxin internalization; Potency, µM (titrated, usually from 40 µM), without a hit: at the top dose activity change, negative = inhibition, hits mostly inhibitors; 70,000 tested, 0.67% active; AID 912; Cells, anthrax lethal toxin internalization, FRET ratio (460/530); further: on the % scale 0 is the no-effect control and ±100 the full control effect; nearly all actives have a fitted effect of over 50% in size
AmpC det inh – inhibitors of E. coli AmpC beta-lactamase with detergent | P00811 | Potency, µM (doses to about 28.7 µM), without a hit: top-dose activity change, negative = inhibition | 71,000 tested, 0.09% active | purified AmpC, nitrocefin hydrolysis with detergent | AID 584; active means well fitted curve in the direction sought with a large enough effect; inconclusive means small, poorly fitted or top-dose-only effect; further: on the % scale 0 is the no-effect control and ±100 the full control effect
Target sequence (P00811 whole entry, looked up): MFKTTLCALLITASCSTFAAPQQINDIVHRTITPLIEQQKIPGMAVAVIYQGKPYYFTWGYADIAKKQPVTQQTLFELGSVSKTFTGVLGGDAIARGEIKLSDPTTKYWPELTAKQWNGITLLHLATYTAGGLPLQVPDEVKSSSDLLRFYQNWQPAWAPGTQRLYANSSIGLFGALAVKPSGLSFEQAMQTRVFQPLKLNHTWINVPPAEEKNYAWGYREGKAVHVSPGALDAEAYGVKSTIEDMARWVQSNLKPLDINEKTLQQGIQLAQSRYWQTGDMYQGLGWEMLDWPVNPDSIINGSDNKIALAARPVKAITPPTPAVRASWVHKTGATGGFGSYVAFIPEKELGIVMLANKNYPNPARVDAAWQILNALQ
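E. coli AmpC (5.3 nM) in 20 mM phosphate pH 7.0 with 0.01% Triton X-100, preincubated 15 min RT with compound; nitrocefin (2 uL of 800 uM stock) hydrolysis followed by 480 nm absorbance every 20 s over 4 min.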
AmpC inh no det – inhibitors of E. coli AmpC beta-lactamase without detergent; P00811; AmpC nitrocefin hydrolysis, absorbance 480 nm, no detergent; Potency, µM (top dose mostly 28.7 µM), for inactives: at the highest dose activity change, negative = inhibition; 71,000 tested, 1.8% active; AID 585; further: % of control where 0% means no effect
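Enzyme, pH 7.0 phosphate. Compound titrations were pre-incubated with AmpC for 15 min at room temperature before nitrocefin (stock 800 uM) addition; product formation was recorded at 480 nm every 20 s for 4 min.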
Starred values were filed as active, the others as inactive; [ ] = another dose, or the depositor's remark. Hits are enriched below; roughly 2.4% of the tested compounds scored in any of these assays. Unless noted, the call rests on the fitted dose curve. Potency means the concentration at half of the fitted maximal effect.

OC[C@@H]1O[C@H](n2cnc3c(/C=C(\O)c4ccccc4)ncnc32)[C@H](O)[C@@H]1O was read as SmPrx2 inh >57, Anthrax LT inh -2.9%[8 µM], AmpC det inh 0.5%[5.75 µM] and AmpC inh no det -2.8%[5.75 µM].
Screening COc1ccc(NC(=O)CCCN2C(=O)C3C4C=CC(C4)C3C2=O)c(OC)c1 (stereo not given) returned SmPrx2 inh >57, Anthrax LT inh 2.6%, AmpC det inh 5.8% and AmpC inh no det 21.4%.
Screening COc1ccc(CCNc2ncnc3c2oc2ccccc23)cc1OC returned SmPrx2 inh >57, Anthrax LT inh inconclusive, AmpC det inh -2.7% and AmpC inh no det 59.0%.
CCCCN(CC)CCNc1c(NC2CCN(C(=O)OCC)CC2)c(=O)c1=O was read as SmPrx2 inh >57, Anthrax LT inh -16.1%, AmpC det inh 13.7% and AmpC inh no det 3.98µM*[single pt active].
COc1cccc(C2c3c(oc4ccccc4c3=O)C(=O)N2CCCN2CCOCC2)c1 (stereo not given) was read as SmPrx2 inh >57, Anthrax LT inh 0.6%, AmpC det inh 12.2% and AmpC inh no det 3.98µM*[single pt active].
CCN(CC)S(=O)(=O)c1ccc(NC(=O)Cn2c(=O)sc3ccccc32)cc1 was read as SmPrx2 inh >57, Anthrax LT inh -20.9%, AmpC det inh 0.8% and AmpC inh no det inconclusive.
`CC(C)OC(=O)Nc1ccc(Oc2c(F)c(F)c(F)c(F)c2F)cc1` gave SmPrx2 inh >57, AmpC det inh -1.9% and AmpC inh no det 15.8µM*[single pt active].
N#CC(=C1CCCC1)c1nc(-c2ccccc2O)cs1 was read as SmPrx2 inh >57, Anthrax LT inh -20.5%, AmpC det inh 2.1% and AmpC inh no det 6.31µM*.
CO[C@@H]1CC[C@@]2(C)[C@@H](CC[C@@]3(C)[C@H]2CC=C2[C@H]4CC(C)(C)[C@H](O)[C@@H](OC(C)=O)[C@]4(CO)[C@H](O)C[C@]23C)[C@@]1(C)CO (tested in a mixture with another compound) was read as SmPrx2 inh >57, Anthrax LT inh -7.5%[3.58 µM], AmpC det inh -3.3%[12.8 µM] and AmpC inh no det 100.3%[12.8 µM].
For COc1ccccc1CNC(=O)C1CCC(CNc2c(N3CCOCC3)c(=O)c2=O)CC1 (stereo not given) the results were SmPrx2 inh >57, Anthrax LT inh inconclusive, AmpC det inh 11.6% and AmpC inh no det 27.8%.
For CC(C)=CCC/C(C)=C/CO/N=C1/C[C@@H](O)[C@@H](O)[C@@H]2[C@H]3C(=O)N(c4ccc(F)cc4F)C(=O)[C@@H]3CC[C@@H]12 the results were Anthrax LT inh -3.8%[8 µM].
Cn1cc(Cl)c(C(=O)N(Cc2ccccc2)c2ccccn2)n1 was read as SmPrx2 inh >57, Anthrax LT inh 4.7%, AmpC det inh 20.6% and AmpC inh no det 3.98µM*[single pt active].
For C=C(C)C(O)/C=C/c1ccc(OC)cc1 (stereo not given) the results were Anthrax LT inh -19.5%[8 µM].
`Cc1cc(Nc2ccccc2)nc(-c2ccccc2O)n1` gave SmPrx2 inh >57, Anthrax LT inh 12.6µM*, AmpC det inh -2.5% and AmpC inh no det 2.6%.
N=C(N)SCCc1ccc(OCc2ccc([N+](=O)[O-])cc2)cc1 was read as SmPrx2 inh >57, Anthrax LT inh -19.4%, AmpC det inh -6.9% and AmpC inh no det 15.8µM*.
Cc1ccc(-c2nnc(N3CCN(c4ccccn4)CC3)c3ccccc23)cc1 was read as SmPrx2 inh >57, Anthrax LT inh 11.2%, AmpC det inh 3.5% and AmpC inh no det 3.4%.
For CCCc1cc(C(=O)Nc2sc(C)c(CC)c2C#N)no1 the results were SmPrx2 inh >57, Anthrax LT inh 12.6µM*, AmpC det inh 12.8% and AmpC inh no det 3.98µM*[single pt active].
`COc1ccc(-c2nc(CS(=O)CC(=O)NCC3CCCO3)c(C)o2)cc1` (stereo not given) gave SmPrx2 inh >57, Anthrax LT inh 8.9%, AmpC det inh 11.6% and AmpC inh no det 3.98µM*[single pt active].
Screening CN(C)c1ccc(NC(=O)c2ccc(COc3cccc(Cl)c3)o2)cc1 returned SmPrx2 inh >57, Anthrax LT inh 10µM*, AmpC det inh 9.2% and AmpC inh no det 15.6%.
`Cc1ccc2nc(NC(=O)CNS(=O)(=O)c3ccc(Br)s3)sc2c1` gave SmPrx2 inh >57, Anthrax LT inh inconclusive, AmpC det inh 9.0% and AmpC inh no det -22.6%.
`CCNc1ncc2nc(-c3ccc(OC)cc3)c(=O)n(Cc3ccc(F)cc3)c2n1` gave SmPrx2 inh >57, Anthrax LT inh inconclusive, AmpC det inh -0.3% and AmpC inh no det -7.5%.
Screening Cc1ccn2cc(C(=O)Nc3ccccc3N3CCOCC3)nc2c1 returned SmPrx2 inh >57, Anthrax LT inh inconclusive, AmpC det inh -3.0% and AmpC inh no det 37.7%.
Screening O=C1c2ccccc2NC(c2ccco2)N1O (stereo not given) returned Anthrax LT inh -3.1%, AmpC det inh 0.2% and AmpC inh no det -8.8%.
For Cc1ccc(S(=O)(=O)C2(C(=O)Nc3cccc(F)c3)CC2)cc1 the results were SmPrx2 inh >57, Anthrax LT inh -13.6%, AmpC det inh 11.3% and AmpC inh no det 3.98µM*[single pt active].
For COc1ccc(C)cc1NC(=O)c1nnn(Cc2cccc(F)c2)c1N the results were Anthrax LT inh -5.8%, AmpC det inh 14.7% and AmpC inh no det 3.16µM*[single pt active].
For CN[C@@H]1[C@H](O)[C@H](NC)[C@@H]2O[C@]3(O)C(=O)C[C@@H](C)O[C@H]3O[C@@H]2[C@H]1O the results were SmPrx2 inh >57, Anthrax LT inh -7.5%, AmpC det inh -3.4% and AmpC inh no det 4.1%.
Screening O=C(NCCN1CCN(c2ccccc2F)CC1)C1CCCN(S(=O)(=O)c2cnc[nH]2)C1 (stereo not given) returned SmPrx2 inh >57, Anthrax LT inh -6.5%, AmpC det inh 9.5% and AmpC inh no det 3.98µM*[single pt active].
CCOc1ccc(Cn2nnc(C(=O)NCCc3ccccc3)c2N)cc1 was read as SmPrx2 inh >57, Anthrax LT inh -6.9%, AmpC det inh 10.2% and AmpC inh no det 3.98µM*[single pt active].
`COc1ccccc1CNC(=O)c1cc2sccc2n1C` gave SmPrx2 inh >57, Anthrax LT inh inconclusive, AmpC det inh -0.7% and AmpC inh no det 16.0%.
Screening N#Cc1c(N)nc(N2CCCC2)c(C#N)c1-c1ccc(Cl)cc1 returned SmPrx2 inh >57, Anthrax LT inh 1µM*, AmpC det inh 3.8% and AmpC inh no det -15.9%.
For COC(=O)[C@@]1(Cc2ccc(OC)cc2)[C@H]2c3cc(C(=O)N4CCCC4)n(Cc4ccc(O)c(OC)c4)c3C[C@H]2CN1C(=O)c1ccccc1 the results were SmPrx2 inh >57, Anthrax LT inh inconclusive, AmpC det inh -1.4% and AmpC inh no det 172.8%.
S=C1N[C@H](c2ccccc2)N[C@H](c2ccccc2)S1 was read as SmPrx2 inh >57, Anthrax LT inh 7.1%[8 µM], AmpC det inh -1.0%[5.75 µM] and AmpC inh no det -18.2%[5.75 µM].
For CNCC[C@H](Oc1ccccc1OC)c1ccccc1 the results were SmPrx2 inh >57, Anthrax LT inh -5.4%, AmpC det inh 1.6% and AmpC inh no det 36.1%.
`O=C(NCCc1c[nH]c2ccccc12)c1c(Cl)nc2sccn12` gave SmPrx2 inh >57, Anthrax LT inh 9.1%, AmpC det inh -3.0% and AmpC inh no det 12.6µM*.
`CCOc1ccc2nc(NC(=O)C3CCCN(S(=O)(=O)c4c(C)noc4C)C3)sc2c1` (stereo not given) gave SmPrx2 inh >57, Anthrax LT inh inconclusive, AmpC det inh 10.1% and AmpC inh no det 3.98µM*[single pt active].
For CCOC(=O)N1CCN(S(=O)(=O)c2ccc3c(c2)oc(=O)n3C)CC1 the results were SmPrx2 inh >57, AmpC det inh -4.7% and AmpC inh no det 9.8%.
CC1=C(C(=O)OCc2ccccc2)C(c2cccnc2)n2ncnc2N1 (stereo not given) was read as SmPrx2 inh >57, Anthrax LT inh 1.8%, AmpC det inh -1.7% and AmpC inh no det 6.1%.

Screening data: PubChem, National Center for Advancing Translational Sciences (NCATS)
